Inconclusive results are not listed. Where a call stands in place of a potency, no number is given. Activity calls are given as the source filed them. The call rests on the fitted dose curve.
assay: Primary qHTS for Vero E6 cytotoxicity: counterscreen for inhibitors of SARS-S pseudo-typed particle cell entry (AID 1479150); conditions: cell viability; series mostly up to 57.1 µM

Structure (SMILES)	Potency
N#C/C(=C1/SC[C@@H](c2ccc(Cl)cc2Cl)S1)n1ccnc1	inactive
CN1CCCCC1CCN1c2ccccc2Sc2ccc(S(C)=O)cc21 (stereo not drawn)	inactive
CC(C)(C)c1ccc(C(=O)CCCN2CCC(OC(c3ccccc3)c3ccccc3)CC2)cc1	inactive
Clc1ccc(C(Cn2ccnc2)OCc2c(Cl)cccc2Cl)c(Cl)c1 (stereo not drawn)	inactive
C#C[C@]1(OC(C)=O)CC[C@H]2[C@@H]3CCC4=C[C@@H](OC(C)=O)CC[C@@H]4[C@H]3CC[C@@]21C	inactive
Clc1ccc2c(c1)CCc1cccnc1C2=C1CCNCC1	inactive
C=C1C[C@H]2[C@@H]3C=C(C)C4=CC(=O)CC[C@]4(C)[C@H]3CC[C@]2(C)[C@@]1(OC(C)=O)C(C)=O	inactive
CCCCc1cc2ccccc2c(OCCN(C)C)n1	inactive
CC(=O)c1ccc2c(c1)N(CCCN1CCC(CCO)CC1)c1ccccc1S2	inactive
COc1ccc(CN2CCN(C(c3ccc(F)cc3)c3ccc(F)cc3)CC2)c(OC)c1OC	inactive
COc1cc(N)c(Cl)cc1C(=O)NC1CCN(Cc2ccccc2)CC1	inactive
CCN(CC)CCOC(=O)C1(c2ccccc2)CCCC1	inactive
COc1ccc2c(c1)C(=O)N(CCc1ccc(S(=O)(=O)NC(=O)NC3CCCCC3)cc1)C(=O)C2(C)C	inactive
CCCCCOc1ccccc1/C(=C\SC)n1ccnc1	inactive
COc1ccccc1N1CCN(CC(O)COc2cccc3ccccc23)CC1 (stereo not drawn)	inactive
COC(=O)[C@H]1[C@H]2C[C@@H]3c4[nH]c5cc(OC)ccc5c4CCN3C[C@H]2C[C@@H](OC(=O)/C=C/c2ccc(O)c(OC)c2)[C@@H]1OC	inactive
CN(C)CCCN1c2ccccc2Sc2ccccc21	inactive
CO[C@@H]1[C@@H](O[C@@H]2O[C@H](C)[C@@H](O[C@H]3C[C@@](C)(O)[C@@H](O)[C@H](C)O3)[C@H](N(C)C)[C@H]2O)[C@@H](CC=O)C[C@@H](C)[C@@H](O[C@@H]2CC[C@H](N(C)C)[C@@H](C)O2)/C=C/C=C/C[C@@H](C)OC(=O)C[C@H]1OC(C)=O	inactive
NS(=O)(=O)c1cc2c(cc1Cl)NCNS2(=O)=O	inactive

Structure (SMILES)	Potency
O=C(c1ccc(F)cc1)C1CCN(CCn2c(=O)[nH]c3ccccc3c2=O)CC1	inactive
O[C@@H](COc1cccc2ncccc12)CN1CCN(C2c3ccccc3[C@@H]3[C@H](c4ccccc42)C3(F)F)CC1 (stereo partly drawn)	inactive
CCCCCCCCCCCCCCCCCCOCC(O)CO (stereo not drawn)	inactive
CC(=O)c1ccc2c(c1)N(CCCN(C)C)c1ccccc1S2	inactive
C=C1C(=C/C=C2\CCC[C@]3(C)[C@@H]([C@H](C)/C=C/[C@@H](O)C4CC4)CC[C@@H]23)C[C@@H](O)C[C@@H]1O	inactive
COc1cccc(CCc2ccccc2OCC(CN(C)C)OC(=O)CCC(=O)O)c1 (stereo not drawn)	inactive
OCCN1CCN(CCCN2c3ccccc3C=Cc3ccccc32)CC1	inactive
CCCOC(C(=O)OC1CCN(C)CC1)(c1ccccc1)c1ccccc1	inactive
COC(=O)C1=C(C)NC(C)=C(C(=O)OC(C)(C)CN(C)CCC(c2ccccc2)c2ccccc2)C1c1cccc([N+](=O)[O-])c1 (stereo not drawn)	inactive
CC(C)C[C@@H]1[C@H](c2ccccc2)OC(=O)N1CCCN1CCCCCC1	inactive
CC1(C)CCC(C)(C)c2cc(NC(=O)c3ccc(C(=O)O)cc3)ccc21	inactive
CN1CCC(OC(c2ccccc2)c2ccccc2)CC1	inactive
c1ccc(CNCCNCc2ccccc2)cc1	inactive
CC(=O)O[C@]1(C(C)=O)CC[C@H]2[C@@H]3C=C(Cl)C4=CC(=O)CC[C@]4(C)[C@H]3CC[C@@]21C	inactive
CC/C(=C(/CC)c1ccc(O)cc1)c1ccc(O)cc1	inactive
CN(C)CCOc1ccccc1Cc1ccccc1	inactive
C[C@@H](CN(C)C)CN1c2ccccc2Sc2ccccc21	inactive
NC(=NCCCCCCN=C(N)/N=C(\N)Nc1ccc(Cl)cc1)/N=C(\N)Nc1ccc(Cl)cc1	inactive
Clc1ccc(Cn2c(CN3CCCC3)nc3ccccc32)cc1	inactive
